This note sets out measurements from PubChem BioAssay (NCATS).

Inconclusive results are not listed. Active and inactive are the calls of the source. Unless noted, calls come from the whole dose curve; as a rule, active = well fitted cell-killing curve with a large enough effect; inconclusive = small, poorly fitted or top-dose-only effect, or effect the other way; inactive = no such curve, though single readings can be large or run the other way.

Assay [1] in a line: Quantitative High-Throughput drug screen in 47 multiple myeloma cell lines against the NCATS MIPE library collection: PE2_PLB cell viability assay (AID 1919869). Note: nearly all actives have a fitted effect of over 35% in size. Note: potency is the fitted concentration of half-maximal effect. The essentials: (§1)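 ATP-based luminescence (CellTiter-Glo, 5 min RT incubation) quantified surviving cells following two days' treatment with MIPE 4.0 agents at 37 °C, 5% CO2.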
Assay [2] can be described thus: Quantitative High-Throughput drug screen in 47 multiple myeloma cell lines against the NCATS MIPE library collection: PCM6_Riken cell viability assay (AID 1919870). Note: nearly all actives have a fitted effect of over 30% in size. Note: potency is the fitted concentration of half-maximal effect. The essentials: as §1
A short description of assay [3]: Quantitative High-Throughput drug screen in 47 multiple myeloma cell lines against the NCATS MIPE library collection: RPMI8226_ATCC cell viability assay (AID 1919871). Note: nearly all actives have a fitted effect of over 30% in size. Note: potency is the fitted concentration of half-maximal effect. The essentials: as §1
Assay [4] is described as follows: Quantitative High-Throughput drug screen in 47 multiple myeloma cell lines against the NCATS MIPE library collection: OPM2_DSMZ cell viability assay (AID 1919872). Note: nearly all actives have a fitted effect of over 30% in size. Note: potency is the fitted concentration of half-maximal effect. The essentials: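 Viability readout: CellTiter-Glo luminescence following 5 min room-temperature incubation with reagent. Prior exposure: 48 h, 37C, humidified 5% CO2, 500 cells per well.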
Assay [5] can be described thus: Quantitative High-Throughput drug screen in 47 multiple myeloma cell lines against the NCATS MIPE library collection: KMS11_JCRBsus cell viability assay (AID 1919873). Note: nearly all actives have a fitted effect of over 50% in size. Note: potency is the fitted concentration of half-maximal effect. The essentials:
as §1

The nature of assay [6]: Quantitative High-Throughput drug screen in 47 multiple myeloma cell lines against the NCATS MIPE library collection: KMS28BM_JCRB cell viability assay (AID 1919874). Note: nearly all actives have a fitted effect of over 35% in size. Note: potency is the fitted concentration of half-maximal effect. The essentials: as §1
The nature of assay [7]: qHTS drug screen for cell cycle checkpoint inhibitors in PARPi-resistant BRCA-mutant ovarian cancer cell lines. (AID 1963452; calls by dose curve). The note with it: PEO1/OlaR viability, CellTiter-Glo luminescence, 96 h, stronger effect = lower value. The essentials: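 PEO1, PEO4 and PEO1/OlaR ovarian cancer cells, 600 per well, exposed 96 h at 37C to a dilution series. Viability read by CellTiter-Glo luminescence, normalized to DMSO and empty wells; activity summarized as Z-AUC.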
A general note: Quantitative high-throughput screening tests each substance at several concentrations.

A short description of assay [8]: qHTS for identification of novel therapeutic agents for treatment of microphthalmiaassociated transcription factor (MiT) renal cell carcinoma (RCC) (AID 1963991). The note with it: CellTiter-Glo, 48 h, stronger effect = lower value. The essentials:
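Viability of three TFE3-fusion renal carcinoma lines measured by CellTiter-Glo after 48 h treatment with each of 1912 compounds at 11 concentrations. Responses scaled between DMSO (100%) and empty wells (0%) before curve fitting.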

[9] abbreviates: measured here: PEO1 parental Z-AUC.
[10] abbreviates: TFE3-RCC UOK109 viability, measured here: UOK109 Z-AUC.
[11] abbreviates: TFE3-RCC viability, measured here: UOK124 Z-AUC.
[12] abbreviates: TFE3-RCC viability, measured here: UOK145 Z-AUC.

On to `COc1cc2nc(N3CCN(C(=O)C4COc5ccccc5O4)CC3)nc(N)c2cc1OC` (stereo not given), for which the Potency in assay [1] was 18.7 µM (active); in assay [2] it was 20.9 µM (active); in assay [3], 16.6 µM (active); in assay [5], 18.7 µM (active); in assay [6], 16.6 µM (active). For the same molecule, in assay [4], the Potency result was “inactive”.
With `COc1cc2nc(N(C)CCCNC(=O)C3CCCO3)nc(N)c2cc1OC` (stereo not given), the Potency result in assay [1] and in assay [2] was “inactive” in each case.
Turning to `CN1C(C(=O)Nc2ccccn2)=C(O)c2ccccc2S1(=O)=O`, the Potency entry in assay [1], in assay [2], in assay [3], in assay [4] and in assay [5] was “inactive” in each case. Moreover, the Z-AUC was 0.47 (inactive) in assay [7], 0.178 in assay [7] (setting [9]) and 0.354 in assay [7] (measured here: PEO4 Z-AUC).
Consider `Cc1cc(C(C)(C)C)c(O)c(C)c1CC1=NCCN1`, for which the Potency result in assay [1], in assay [2], in assay [4], in assay [5] and in assay [6] was “inactive” each time. The Z-AUC in assay [7] was 1.21 (inactive); in assay [7] (setting [9]), 0.68; in assay [7] (measured here: PEO4 Z-AUC) it was 0.695. In addition, the z-score in assay [8] (setting [10]) came to 0.384; in assay [8] (setting [11]) it was 0.625; in assay [8] (setting [12]) it was 1.63.
`CC(C)C(=O)Nc1ccc([N+](=O)[O-])c(C(F)(F)F)c1`: the Potency in assay [1] and in assay [2] was 3.32 µM (active) each time. Moreover, the Potency result in assay [3], in assay [4] and in assay [6] was “inactive” in each case. Also, the Z-AUC was -1.15 (inactive) in assay [7], -0.423 in assay [7] (setting [9]) and 0.418 in assay [7] (measured here: PEO4 Z-AUC).
`COc1ccc2[nH]cc(CCNC(C)=O)c2c1`: the Potency result in assay [1], in assay [3] and in assay [5] was “inactive” in each case.
Consider `CN(C)C(=N)N=C(N)N`, for which the Potency result in assay [1], in assay [3], in assay [4], in assay [5] and in assay [6] was “inactive” in each case. Further, the z-score in assay [8] (setting [10]) was 0.797; in assay [8] (setting [11]), 1.58; in assay [8] (setting [12]), 0.981.
As for `Cc1ccc(-c2cc(C(F)(F)F)nn2-c2ccc(S(N)(=O)=O)cc2)cc1`, the Potency entry in assay [1] and in assay [4] was “inactive” in each case. In addition, the Z-AUC in assay [7] was 1.19 (inactive); in assay [7] (setting [9]), 0.566; in assay [7] (measured here: PEO4 Z-AUC) it was 1.1.
As for `CN(C)CCC=C1c2ccccc2C=Cc2ccccc21`, the Potency entry in assay [1] and in assay [4] was “inactive” in each case. The Potency in assay [3] was 6.62 µM (active); in assay [6] it was 3.72 µM (active). Besides, the figures for the Z-AUC in assay [7], in assay [7] (setting [9]) and in assay [7] (measured here: PEO4 Z-AUC) were -0.345 (inactive), 0.579 and 0.349, respectively.
Take `COc1ccc2c(c1)c(CC(=O)O)c(C)n2C(=O)c1ccc(Cl)cc1`: the Potency entry in assay [1], in assay [3], in assay [4], in assay [5] and in assay [6] was “inactive” each time. The figures for the Z-AUC in assay [7], in assay [7] (setting [9]) and in assay [7] (measured here: PEO4 Z-AUC) were 0.8 (inactive), 0.391 and 0.536, respectively.
Turning to `CC1(C)O[C@H]2CC(=O)OC[C@]23[C@H]2CC[C@@]4(C)[C@H](c5ccoc5)OC(=O)[C@H]5O[C@]54[C@]2(C)C(=O)C[C@@H]13`, the Potency result in assay [1], in assay [3], in assay [4], in assay [5] and in assay [6] was “inactive” each time. Besides, the z-score in assay [8] (setting [10]) came out at 0.617; in assay [8] (setting [11]) it was 0.649; in assay [8] (setting [12]) it was 1.11.
Turning to `COc1nc(C)nc(Cl)c1NC1=NCCN1`, the Potency result in assay [4], in assay [5] and in assay [6] was “inactive” throughout. Further, the Z-AUC in assay [7] was -0.0792 (inactive); in assay [7] (setting [9]), -0.161; in assay [7] (measured here: PEO4 Z-AUC), 0.307. Further, the z-score in assay [8] (setting [10]) amounted to 0.168; in assay [8] (setting [11]), 0.306; in assay [8] (setting [12]), 0.251.
`O=C(C1CCCCC1)N1CC(=O)N2CCc3ccccc3C2C1` (stereo not given): the Potency result in assay [4], in assay [5] and in assay [6] was “inactive” each time. The Z-AUC in assay [7] was 1.17 (inactive); in assay [7] (setting [9]), 0.752; in assay [7] (measured here: PEO4 Z-AUC), 1.07. Moreover, the z-score in assay [8] (setting [10]) is -4.91; in assay [8] (setting [11]), 0.786; in assay [8] (setting [12]), -3.49.
Consider `COc1ccc(C2CNC(=O)C2)cc1OC1CCCC1` (stereo not given), for which the Potency entry in assay [1], in assay [3], in assay [4], in assay [5] and in assay [6] was “inactive” in each case. For the same molecule, the Z-AUC in assay [7] was -0.000894 (inactive); in assay [7] (setting [9]), 0.813; in assay [7] (measured here: PEO4 Z-AUC), 0.981. The z-score was determined as 0.4 in assay [8] (setting [10]), 0.743 in assay [8] (setting [11]) and 0.539 in assay [8] (setting [12]).
As to `NS(=O)(=O)c1cc2c(cc1Cl)NCNS2(=O)=O`, the Potency result in assay [3], in assay [4] and in assay [5] was “inactive” each time. Further, the results for the Z-AUC in assay [7], in assay [7] (setting [9]) and in assay [7] (measured here: PEO4 Z-AUC) were 1.17 (inactive), 1.34 and 1.57, respectively. Further, the z-score was determined as 0.106 in assay [8] (setting [10]), 0.843 in assay [8] (setting [11]) and 0.437 in assay [8] (setting [12]).
Regarding `CCCCc1oc2ccccc2c1C(=O)c1cc(I)c(OCCN(CC)CC)c(I)c1`, the results for the Potency in assay [2], in assay [3] and in assay [6] were 20.9 µM (active), 18.7 µM (active) and 20.9 µM (active), respectively. Also, the Z-AUC in assay [7] was -0.673 (inactive); in assay [7] (setting [9]), -0.649; in assay [7] (measured here: PEO4 Z-AUC), -0.00161.
In the case of `COc1ccccc1N1CCN(CC(O)COc2cccc3ccccc23)CC1` (stereo not given), the Potency entry in assay [1] is “inactive”. Moreover, the Potency in assay [3] is 26.4 µM (active); in assay [6], 13.2 µM (active). In addition, the values for the Z-AUC in assay [7], in assay [7] (setting [9]) and in assay [7] (measured here: PEO4 Z-AUC) were -0.153 (inactive), 0.273 and 0.504, respectively. In addition, the results for the z-score in assay [8] (setting [10]), in assay [8] (setting [11]) and in assay [8] (setting [12]) were 0.719, 0.448 and -1.51, respectively.
For `Fc1ccc([C@@H]2CCNC[C@H]2COc2ccc3c(c2)OCO3)cc1`, the Potency result in assay [2] is “inactive”. The Potency in assay [4] is 18.7 µM (active); in assay [5], 23.5 µM (active); in assay [6], 20.9 µM (active).
With `Clc1ccccc1C(c1ccccc1)(c1ccccc1)n1ccnc1`, the Potency in assay [3] is 14.8 µM (active). Moreover, the Z-AUC in assay [7] is -0.839 (inactive); in assay [7] (setting [9]) it was -1.06; in assay [7] (measured here: PEO4 Z-AUC), -0.849.
